# In the supplement of paper PMC10037445:
# In all, about 2,900 compounds were measured (“IRF Lucia reporter activity, fold change vs agonist alone”: median about 0.9, highest 2% from about 2.8 on). What follows is part of a selection rich in the highest values, with near analogues and random picks from the rest.
# How the values were obtained:
# RAW-Dual [1] = experiment: IRF Lucia reporter activity, fold change vs agonist alone; cytotoxicity flag (confluency mask): not cytotoxic; higher = enhanced IRF activity
# In short: (§1)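 RAW-Dual macrophages were seeded in DMEM at 50,000 cells/well in 384-well plates, given 50 nL of library stock by pin tool, and given a PRR agonist 1 h later. Plates were held at 37 °C, 5% CO2 for 20 hours, after which supernatant was read for IRF by QuantiLuc luminescence and for NF-κB by QuantiBlue absorbance at 620 nm. Reporter activity is expressed as fold change over wells that received agonist alone. A well was called cytotoxic when IncuCyte confluency fell below 70% of agonist controls in both mask sets.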
# RAW-Dual [2] = experiment: IRF Lucia reporter activity, fold change vs agonist alone; higher = enhanced IRF activity; settings: library stock concentration (final ~1000-fold dilution): 10 mM; cytotoxicity flag (confluency mask): not cytotoxic; agonist: MPLA (TLR4) […]
# In short: as §1
# RAW-Dual [3] = experiment: IRF Lucia reporter activity, fold change vs agonist alone; cytotoxicity flag (confluency mask): cytotoxic (confluency <70% of control); higher = enhanced IRF activity
# In short: as §1
# [4] = agonist: 3'3'-cGAMP (STING) 10 ug/mL
structure (smiles),measurement,setting,value
COC1CC2CCC(C)C(O)(O2)C(=O)C(=O)N2CCCCC2C(=O)OC(C(C)CC2CCC(OC(=O)C(C)(CO)CO)C(OC)C2)CC(=O)C(C)C=C(C)C(O)C(OC)C(=O)C(C)CC(C)C=CC=CC=C1C (centres undefined) (library stock concentration (final ~1000-fold dilution): 10 mM),IRF Lucia reporter activity,RAW-Dual [1]; [4],0.69
same,IRF Lucia reporter activity,RAW-Dual [1]; agonist: LPS (TLR4) 0.1 ug/mL,2.98
COC1CC2CCC(C)C(O)(O2)C(=O)C(=O)N2CCCCC2C(=O)OC(C(C)CC2CCC(O)C(OC)C2)CC(=O)C(C)C=C(C)C(O)C(OC)C(=O)C(C)CC(C)C=CC=CC=C1C (centres undefined),IRF Lucia reporter activity,RAW-Dual [2],1.46
COC1CC2CCC(C)C(O)(O2)C(=O)C(=O)N2CCCCC2C(=O)OC(C(C)CC2CCC(n3cnnn3)C(OC)C2)CC(=O)C(C)C=C(C)C(O)C(OC)C(=O)C(C)CC(C)C=CC=CC=C1C (centres undefined) (library stock concentration (final ~1000-fold dilution): 10 mM),IRF Lucia reporter activity,RAW-Dual [1]; [4],0.943
same,IRF Lucia reporter activity,RAW-Dual [1]; agonist: LPS (TLR4) 0.1 ug/mL,0.694
COC1CC2CCC(C)C(O)(O2)C(=O)C(=O)N2CCCCC2C(=O)OC(C(C)CC2CCC(OP(C)(C)=O)C(OC)C2)CC(=O)C(C)C=C(C)C(O)C(OC)C(=O)C(C)CC(C)C=CC=CC=C1C (centres undefined) (library stock concentration (final ~1000-fold dilution): 10 mM),IRF Lucia reporter activity,RAW-Dual [1]; [4],1.03
same,IRF Lucia reporter activity,RAW-Dual [1]; agonist: LPS (TLR4) 0.1 ug/mL,1.6
COC1CC2CCC(C)C(O)(O2)C(=O)C(=O)N2CCCCC2C(=O)OC(C(C)CC2CCC(OCCO)C(OC)C2)CC(=O)C(C)C=C(C)C(O)C(OC)C(=O)C(C)CC(C)C=CC=CC=C1C (centres undefined) (library stock concentration (final ~1000-fold dilution): 10 mM),IRF Lucia reporter activity,RAW-Dual [1]; [4],1.28
same,IRF Lucia reporter activity,RAW-Dual [1]; agonist: LPS (TLR4) 0.1 ug/mL,2.63
CCC1/C=C(\C)CC(C)CC(OC)C2OC(O)(C(=O)C(=O)N3CCCCC3C(=O)OC(/C(C)=C/C3CCC(Cl)C(OC)C3)C(C)C(O)CC1=O)C(C)CC2OC (centres undefined) (library stock concentration (final ~1000-fold dilution): 10 mM),IRF Lucia reporter activity,RAW-Dual [1]; [4],0.715
same,IRF Lucia reporter activity,RAW-Dual [1]; agonist: LPS (TLR4) 0.1 ug/mL,1.66
COC1CC2CCC(C)C(O)(O2)C(=O)C(=O)N2CCCCC2C(=O)OC(C(C)CC2CCC(OC(=O)C(C)(CO)CO)C(OC)C2)CC(=O)C(C)C=C(C)C(O)C(OC)C(=O)C(C)CC(C)C=CC=CC=C1C (centres undefined),IRF Lucia reporter activity,RAW-Dual [2],4.11
COC1CC2CCC(C)C(O)(O2)C(=O)C(=O)N2CCCCC2C(=O)OC(C(C)CC2CCC(OP(C)(C)=O)C(OC)C2)CC(=O)C(C)C=C(C)C(O)C(OC)C(=O)C(C)CC(C)C=CC=CC=C1C (centres undefined),IRF Lucia reporter activity,RAW-Dual [2],1.24
COC1CC2CCC(C)C(O)(O2)C(=O)C(=O)N2CCCCC2C(=O)OC(C(C)CC2CCC(O)C(OC)C2)CC(=O)C(C)C=C(C)C(O)C(OC)C(=O)C(C)CC(C)C=CC=CC=C1C (centres undefined) (library stock concentration (final ~1000-fold dilution): .1 mM),IRF Lucia reporter activity,RAW-Dual [1]; [4],0.922
same,IRF Lucia reporter activity,RAW-Dual [1]; agonist: LPS (TLR4) 0.1 ug/mL,0.698
CCC1/C=C(\C)CC(C)CC(OC)C2OC(O)(C(=O)C(=O)N3CCCCC3C(=O)OC(/C(C)=C/C3CCC(Cl)C(OC)C3)C(C)C(O)CC1=O)C(C)CC2OC (centres undefined),IRF Lucia reporter activity,RAW-Dual [2],1.02
COC1CC2CCC(C)C(O)(O2)C(=O)C(=O)N2CCCCC2C(=O)OC(C(C)CC2CCC(O)C(OC)C2)CC(=O)C(C)C=C(C)C(O)C(OC)C(=O)C(C)CC(C)C=CC=CC=C1C (centres undefined) (library stock concentration (final ~1000-fold dilution): 10 mM),IRF Lucia reporter activity,RAW-Dual [1]; [4],1.05
same,IRF Lucia reporter activity,RAW-Dual [1]; agonist: LPS (TLR4) 0.1 ug/mL,2.09
CCCc1nc(C)c2c(=O)[nH]c(-c3cc(S(=O)(=O)N4CCN(CC)CC4)ccc3OCC)nn12.Cl.O.O.O (library stock concentration (final ~1000-fold dilution): 10 mM),IRF Lucia reporter activity,RAW-Dual [1]; [4],0.839
same,IRF Lucia reporter activity,RAW-Dual [1]; agonist: LPS (TLR4) 0.1 ug/mL,0.967
CCCc1nc(C)c2c(=O)[nH]c(-c3cc(S(=O)(=O)N4CCN(CC)CC4)ccc3OCC)nn12.Cl.O.O.O,IRF Lucia reporter activity,RAW-Dual [2],0.917
O=C(NCCN1CCOCC1)Nc1nc2ccc(Sc3nnc4ccc(-c5ccc(F)cc5)nn34)cc2s1 (library stock concentration (final ~1000-fold dilution): 10 mM),IRF Lucia reporter activity,RAW-Dual [1]; [4],1.09
same,IRF Lucia reporter activity,RAW-Dual [1]; agonist: LPS (TLR4) 0.1 ug/mL,1.23
O=C(NCCN1CCOCC1)Nc1nc2ccc(Sc3nnc4ccc(-c5ccc(F)cc5)nn34)cc2s1,IRF Lucia reporter activity,RAW-Dual [2],0.994
CC1=C(CSC(=S)N2CCCCC2)C(=O)c2ccccc2C1=O (library stock concentration (final ~1000-fold dilution): 10 mM),IRF Lucia reporter activity,RAW-Dual [3]; [4],0.553
same,IRF Lucia reporter activity,RAW-Dual [3]; agonist: LPS (TLR4) 0.1 ug/mL,0.0143
COc1cc2c(cc1OC(C)C)C(c1ccc(Cl)cc1)N(c1ccc(N(C)CC3CCC(N4CCN(C)C(=O)C4)CC3)cc1)C(=O)C2 (centres undefined) (library stock concentration (final ~1000-fold dilution): 10 mM),IRF Lucia reporter activity,RAW-Dual [1]; [4],0.135
same,IRF Lucia reporter activity,RAW-Dual [1]; agonist: LPS (TLR4) 0.1 ug/mL,1.35
CC(N)C1CCC(C(=O)Nc2ccncc2)CC1.Cl.Cl (centres undefined),IRF Lucia reporter activity,RAW-Dual [2],0.773
CC(N)C1CCC(C(=O)Nc2ccncc2)CC1.Cl.Cl (centres undefined) (library stock concentration (final ~1000-fold dilution): 10 mM),IRF Lucia reporter activity,RAW-Dual [1]; [4],0.926
same,IRF Lucia reporter activity,RAW-Dual [1]; agonist: LPS (TLR4) 0.1 ug/mL,0.81
Nc1ccc(C(=O)Nc2cccc(-c3nc(N4CCOCC4)c4oc5ncccc5c4n3)c2)cn1,IRF Lucia reporter activity,RAW-Dual [2],3.52
Oc1cccc(-c2nc(N3CCOCC3)c3oc4ncccc4c3n2)c1 (library stock concentration (final ~1000-fold dilution): 10 mM),IRF Lucia reporter activity,RAW-Dual [1]; [4],0.381
same,IRF Lucia reporter activity,RAW-Dual [1]; agonist: LPS (TLR4) 0.1 ug/mL,1.94
Oc1cccc(-c2nc(N3CCOCC3)c3oc4ncccc4c3n2)c1,IRF Lucia reporter activity,RAW-Dual [2],1.42
Nc1ccc(C(=O)Nc2cccc(-c3nc(N4CCOCC4)c4oc5ncccc5c4n3)c2)cn1 (library stock concentration (final ~1000-fold dilution): 10 mM),IRF Lucia reporter activity,RAW-Dual [1]; [4],0.205
same,IRF Lucia reporter activity,RAW-Dual [1]; agonist: LPS (TLR4) 0.1 ug/mL,3.93
Nc1ccc(-c2cccc(C(=O)Nc3cnc4nc(N5CCOCC5)oc4c3)n2)cn1 (library stock concentration (final ~1000-fold dilution): 10 mM),IRF Lucia reporter activity,RAW-Dual [1]; [4],0.717
same,IRF Lucia reporter activity,RAW-Dual [1]; agonist: LPS (TLR4) 0.1 ug/mL,1.48
